# Only some compounds are listed: those with a hit (about 27% of all), similar ones and a draw of the others.
# sEH inhibitor: soluble epoxide hydrolase (human) inhibition; P34913; recombinant human sEH enzymatic activity assay; inhibition, % at 2 µM; hit rate 0.34% among 91,000; in the data active = inhibition above about 80%
# sEH activator: activators of human soluble epoxide hydrolase. P34913. purified human sEH enzymatic activity, activator screen. activation, % at 2 µM. hit rate 0.04% among 91,000; in the data active = activation above about 37%
# CYP2C9 act: CYP2C9 (human) activation | P11712 | activation factor at 5 µM | recombinant CYP2C9, luciferin-H conversion, luminescence; stronger effect = higher value; factor 1 = untreated enzyme, 0 = blocked | hit rate 1.4% among 96,000;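 active = activation factor of 2 or more for CYP2C9 at a 5 µM dose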;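 note: 0 = sulfaphenazole-blocked wells and 1 = vehicle-only wells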
# Target sequence (P11712 whole entry, looked up): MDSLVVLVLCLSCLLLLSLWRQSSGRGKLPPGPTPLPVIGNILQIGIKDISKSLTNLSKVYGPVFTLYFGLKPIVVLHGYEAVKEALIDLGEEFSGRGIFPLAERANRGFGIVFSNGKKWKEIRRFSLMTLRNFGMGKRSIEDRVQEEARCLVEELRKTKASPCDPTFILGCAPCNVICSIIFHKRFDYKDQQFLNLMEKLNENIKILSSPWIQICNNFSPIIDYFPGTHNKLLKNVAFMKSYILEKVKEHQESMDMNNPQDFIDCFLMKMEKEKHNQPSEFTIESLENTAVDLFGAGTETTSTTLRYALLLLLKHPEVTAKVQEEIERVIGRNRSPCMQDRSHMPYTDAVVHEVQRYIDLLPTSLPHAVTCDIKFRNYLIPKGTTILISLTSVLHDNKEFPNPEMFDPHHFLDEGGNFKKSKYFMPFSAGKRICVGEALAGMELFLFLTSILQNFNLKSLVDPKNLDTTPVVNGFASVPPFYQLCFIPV
# CYP2C19 inhib: inhibitors of human CYP2C19. P33261. CYP2C19 Supersomes, luciferin-H EGE luminescence, 30 min. inhibition, % at 5 µM. hit rate 21% among 96,000. AID 778;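 active = CYP2C19 inhibition above a set limit at 5 µM in the primary screen, cut at about 50% in these data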;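 note: plate controls were negative control wells for no effect and 2.5 mM tranylcypromine positive control for full effect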
# CYP2C9 inh: human CYP2C9 inhibition | P11712 | CYP2C9 Supersomes, luciferin-H conversion, luminescence | inhibition, % at 5 µM | hit rate 20% among 96,000 | AID 777;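 active = blocking of liver enzyme CYP2C9 beyond about 50% at 5 µM, limit read from the data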
# CYP2C19 act: cytochrome P450 2C19 (human) activation; recombinant CYP2C19, luciferin-H EGE luminescence; stronger effect = higher value; 0 = fully inhibited enzyme, 1 = untreated enzyme; 96,000 tested, under 10 active; activation factor at 5 µM; P33261;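 active = activation factor of at least 2 at 5 µM in the primary screen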;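 note: 0 = wells with 2.5 mM tranylcypromine and 1 = vehicle-only wells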
# Active calls of the source: *; · = no result shown.
SMILES,sEH inhibitor,sEH activator,CYP2C9 act,CYP2C19 inhib,CYP2C9 inh,CYP2C19 act
CCOC(=O)C1=C(C)OC(N)=C(C#N)C1c1cc2c(cc1Br)OCO2 (stereo not given),-1.8,3.2,0.6,93.3*,41.5,0.1
O=C1CCC(c2ccccc2)N1C(=O)c1cccnc1 (stereo not given),1.8,1.1,·,·,·,·
c1cc(-c2noc(CCC3CCCC3)n2)ccn1,9.2,-10.8,0,98.7*,96.2*,0
Cc1nc2c(C(=O)N3CCN(C)CC3)cnn2c(C)c1Cc1ccc(Cl)cc1,3.1,-1.1,0.7,82.3*,25.8,0.2
CN1CCc2c(sc3c2C(=O)NC(c2cccc(OC(=O)c4cccs4)c2)N3)C1 (stereo not given),·,·,0.9,-14.0,13.7,1.1
COc1ccc(N(Cc2cc3ccc(C)cc3[nH]c2=O)C(C)=O)cc1,10.0,-9.1,0.8,9.8,24.3,0.9
COc1ccc(-n2c(SCC(=O)Nc3ccccc3)nnc2-c2ccoc2C)cc1,-7.2,7.8,·,·,·,·
CCCCNC(=O)COC(=O)c1cc(S(=O)(=O)N2CCCCCC2)ccc1OC,6.6,-5.3,0.5,55.4*,47.8,0.4
COc1ccccc1OCc1nc(C#N)c(NCc2ccco2)o1,2.2,-4.3,0.2,73.7*,80.2*,0.3
CC1(C)CC(=O)C=C(NC2CCCCCC2)C1,·,·,1,2.1,4.8,1
NS(=O)(=O)c1ccc(CNC(=O)/C=C/c2c(Cl)cccc2Cl)cc1,91.6*,-91.6,1.5,-9.1,-48.3,1.1
CCC(C)(C)n1nnnc1C(CC(C)C)N1CCC(C(N)=O)CC1 (stereo not given),·,·,0.8,-1.5,16.9,1
COCCOC(=O)C1=C(C)NC2=C(C(=O)CC(C)(C)C2)C1c1cccnc1 (stereo not given),-10.0,7.9,0.9,34.6,5.2,0.7
O=C(NCC1CCCO1)C1CCCN(Cc2cnn(-c3ccccc3)c2-n2cccc2)C1 (stereo not given),9.0,-9.4,0.6,10.3,35.4,0.9
CC(c1ccccc1)N1CC(C(=O)N2CCN(c3ccccc3)CC2)CC1=O (stereo not given),-1.7,0.4,1.1,2.2,-10.7,1
Cc1cc(N2CCOCC2)nc(SCC(=O)c2ccc(Cl)cc2)n1,-4.5,5.1,0.8,79.9*,23.1,0.2
CCOC(Cn1c(-c2ccc(OC)cc2)nc2ccccc21)OCC,-1.6,1.2,0.1,49.8,85.8*,0.5
COC(=O)CSC1=C(C#N)C(c2sccc2C)CC(=O)N1 (stereo not given),6.9,-7.5,·,·,·,·
Cc1cc(C(F)F)n2ncc(C(=O)N3CCC(C(N)=O)CC3)c2n1,5.3,-7.0,1.2,-12.3,-17.6,1.1
CN(C)CCNC(=O)c1ccc(CS(=O)(=O)c2ccc(Br)cc2)o1,-17.7,16.7,·,·,·,·
COc1ccc(CCN(C(=O)C(F)(F)F)C(C(=O)NC2CCCC2)c2cccs2)cc1 (stereo not given),4.3,-1.1,0.2,62.9*,77.1*,0.4
CCn1c(SCC(=O)Nc2nccs2)nnc1-c1ccc(S(=O)(=O)N2CCCCCC2)cc1,0.4,1.1,0.5,17.4,51.5*,0.8
O=C(C1CC1)N1CCN=C1SCc1ccccc1,·,·,0.8,83.0*,16.3,0.2
Cc1cc(C)nc(NC(=NCc2ccc3c(c2)OCO3)NC(=O)Nc2ccccc2)n1,-9.9,7.8,1,-12.6,0.1,1.1
O=C(Nc1ccc(Br)cc1)c1cccnc1N1CCCCC1,11.9,-11.6,0.1,37.3,85.5*,0.6
SMILES,sEH inhibitor,sEH activator,CYP2C9 act,CYP2C19 inhib,CYP2C9 inh,CYP2C19 act
COc1ccc(-c2nc3ccc(N4CCCC4)cc3c(=O)[nH]2)cc1OC,13.6,-13.4,1,-4.6,3.9,1
COc1ccc(-n2c(COc3cccc4ccccc34)nnc2SCC(=O)NCc2ccco2)cc1,-3.9,0.9,0.4,27.8,55.3*,0.7
O=S(=O)(Cc1ccccc1)N1CCCCC1,0.6,0.2,1.1,43.7,-9.8,0.6
CCOC(=O)C1=C(C)OC(N)=C(C#N)C1c1cc(C)sc1C (stereo not given),7.5,-5.9,0.6,92.4*,36.0,0.1
Clc1ccc(-c2nnc3n2CCCS3)cc1,7.6,-6.9,1.1,-11.3,-10.6,1.1
CCCN(CCC)S(=O)(=O)c1ccc(NS(=O)(=O)c2ccc(F)cc2)cc1,7.9,-6.8,0.1,45.5,92.5*,0.5
Cc1nc2ccc(S(=O)(=O)NC(C(=O)N3CCC(C)CC3)C(C)C)cc2s1 (stereo not given),5.7,-8.1,0.7,13.0,28.6,0.9
CC(C)OC(=O)CSc1nnc(-c2ccc(C(C)(C)C)cc2)n1N,11.0,-11.5,1.2,-21.3,-18.4,1.2
O=C(CCCCn1c(=O)c2ccccc2n(Cc2ccc(F)cc2)c1=O)NCc1ccco1,·,·,0.2,81.4*,84.9*,0.2
Cc1ccc(C(=O)Cn2nnc3ccccc32)cc1C,1.4,1.5,0.9,12.5,13.1,0.9
CCn1cc(C(=O)NCC2CCCO2)c(=O)c2cc(S(=O)(=O)N(C)C3CCCCC3)ccc21 (stereo not given),5.7,-5.7,0.4,21.5,61.1*,0.8
Cn1cnnc1SCc1ccc(C(=O)n2ncc(C#N)c2N)cc1,·,·,1,-2.8,-4.9,1
CCCN1Cc2cccc(C(=O)NC(C)c3cccs3)c2C1=O (stereo not given),5.0,-5.7,0.7,23.2,30.4,0.8
COc1ccc(C(=O)COC(=O)CCn2nnc(-c3cccc(O)c3OC)n2)cc1,8.6,-8.0,1,7.8,0.2,0.9
O=C(O)C1CCN(C(=O)COc2ccc3c4c(c(=O)oc3c2)CCC4)CC1,1.3,-0.1,1.1,8.1,-5.3,0.9
COc1ccc(C(C)=O)cc1COC(=O)c1c(C)noc1C,-9.9,8.4,0.5,60.9*,52.4*,0.4
CCC(c1nnnn1Cc1ccc2c(c1)OCO2)N1CCN(c2ccccc2)CC1 (stereo not given),-4.2,3.8,0.2,68.3*,81.1*,0.3
COCCCn1cnnc1SCC(=O)Nc1ccc(S(=O)(=O)N2CCCC2)cc1,-9.1,12.4,0.8,17.7,19.1,0.8
COC(=O)CC1=C(C(=O)OC)C(c2cc(OC)c(OC)cc2OC)C(C#N)=C(N)O1 (stereo not given),-7.8,7.5,0.5,34.0,48.6,0.7
CCOc1ccc(N2C(=O)CS/C2=C(\C(Cl)=C(Cl)Cl)[N+](=O)[O-])cc1,3.6,-7.7,0.5,38.5,54.8*,0.6
Cc1ccc2c(CC(=O)OCn3nnc4ccccc4c3=O)coc2c1,8.1,-9.3,0.9,-3.3,11.3,1
COc1ccc(S(=O)(=O)N2CCN(CCC(=O)Nc3ccccc3F)CC2)cc1,-20.2,16.8,0.1,87.0*,94.5*,0.1
COc1ccc(/C=N/n2cncn2)cc1CSc1ccccn1,-4.8,6.2,0.6,83.0*,35.2,0.2
OC(CNC1CCCCC1)CN1CCN(CC(O)CNC2CCCCC2)CC1 (stereo not given),·,·,1,2.1,-4.4,1
CN(C)c1nc(N)nc(CSc2nnnn2-c2ccc(F)cc2)n1,12.1,-12.4,0.6,76.5*,35.8,0.2
COC(=O)C1C(=O)c2c([nH]c(C(=O)OCC3CCCO3)c2C)CC1C (stereo not given),·,·,0.5,12.1,54.1*,0.9

# Screening results from PubChem BioAssay.
